Values without a mark were called inactive. Activity calls are given as the source filed them. Calls follow the shape of the dose curve; as a rule, active = well fitted curve in the direction sought with a large enough effect in the repeat runs; inconclusive = weak or mixed curves; inactive = flat fitted curve, though single readings scatter.
Assay: qHTS assay to test for compound auto fluorescence at 590 nm (red) in HepG2 cells (AID 720674)
Conditions: HepG2 autofluorescence, red 540/590 nm, 1 h; series mostly up to 91.3 µM; fluorescence, relative to Rose Bengal: at the top concentration
Text: U.S. Tox21 Program National Center for Advancing Translational Sciences [NCATS] NIH Chemical Genomics Center [NCGC] U.S. Environmental Protection Agency [EPA] National Institutes of Environmental Health Sciences [NIEHS] National Toxicology Program [NTP] U.S. Food and Drug Administration [FDA] Tox21 Assay Overview: Compound auto fluorescence often interferes with screening of the compound library against various biological targets and signaling pathways. Some of these compounds may have fluorophoric properties. Such properties may interfere with the assay outputs resulting in false positives and/or negatives. To decrease such complications and ensure the compound activities are relevant in terms of biological response, the Tox21 10K compound library was screened for auto fluorescence. From the fluorophores used as reporter signals in our screening assays, the auto fluorescence equivalencies of compounds against three fluorophores have been evaluated: Triamterene, Fluorescein and Rose Bengal sodium for blue, green and red fluorescence, respectively. The fluorescence intensities were measured using Excitation/Emission wavelengths at 405/460nm, 485/535nm and 540/590nm for blue, green and red labels, respectively. This assay includes the red fluorescence data.
Tox21 Assay Protocol Summary: 2,000 HepG2 cells in 5 uL of culture medium (MEM containing 10% FBS) per well were dispensed into black wall/clear bottom 1536-well plates using a Multidrop Combi Dispenser (ThermoFisher Scientific, Waltham, MA). The assay plates were incubated overnight at 37 C to allow cell attachment to the well bottom, followed by the transfer of 23 nL compound or DMSO vehicle by a pintool work station (Kalypsys , San Diego, CA). After the assay plates were incubated for 1 hr at 37 C and 5% CO2, fluorescence intensities in the assay plates were measured by an Envision (PerkinElmer, Shelton, CT) plate reader using three labels for measuring blue, green and red fluorescence at […] 460, 535 and 590 nm respectively.
% is scaled to controls: 0 for no effect and ±100 for the full control effect.

Compound	fluorescence, relative to Rose Bengal	outcome
COC(=O)CCCCCCCCC(=O)OC	-0.0138%	–
CCC(C)(C)C1CCC(OC)CC1 (stereo not given)	-0.192%	–
COC[C@H](c1ccc(C(F)(F)F)cc1)N1CCN(C2(C)CCN(C(=O)c3c(C)ncnc3C)CC2)C[C@H]1C	-0.0632% [at 46 µM]	–
NC(=O)CCCCC1CCSS1 (stereo not given)	-0.308% [at 46 µM]	–
C[N+](C)(C)CC[N+]1(C)Cc2c(Cl)c(Cl)c(Cl)c(Cl)c2C1	0.778% [at 46 µM]	–
OCCN1C[C@H](O)[C@@H](O)[C@H](O)[C@H]1CO	0.355% [at 46 µM]	–
NC(N)=NS(=O)(=O)c1ccc(N)cc1	-0.133% [at 18.6 µM]	–
CN(C)C(=O)Nc1ccccc1	0.326%	–
CCCCCCCCCCCCCCCCCCOCC(O)CO (stereo not given)	0.26% [at 46 µM]	–
Nc1nc2c(ncn2CCC(CO)CO)c(=O)[nH]1	-0.302% [at 46 µM]	–
Cc1ccccc1C(=O)O	0.0858%	–
CCCCCCCCN(C)CCCCCCCC	0.478% [at 95.7 µM]	–
C#CC(O)C(CC)CCCC (stereo not given)	0.0425%	–
C=CC(=O)N1CCOCC1	-0.0367%	–
O=[N+]([O-])c1ccc(CCO)cc1	-0.144%	–
NS(=O)(=O)c1cc2c(cc1Cl)NC(CSCc1ccccc1)=NS2(=O)=O	-0.338% [at 18.6 µM]	–
CCCC(C)CO (stereo not given)	-0.0386%	–
C=C(C)[C@H]1CC=C(C)CC1	-0.0597%	–
CCCCCOC(=O)Nc1nc(=O)n([C@@H]2O[C@H](C)[C@@H](O)[C@H]2O)cc1F	0.536% [at 46 µM]	–
C=C(C)[C@@H]1CCC2=CC(=O)C[C@@H](C)[C@]2(C)C1	-0.11%	–

Compound	fluorescence, relative to Rose Bengal	outcome
CC(=O)c1ccc(C)cc1	-0.258%	–
CC(C)(O)c1ccccc1	-0.0133%	–
[O-][N+](=Nc1ccccc1)c1ccccc1	–	inactive
Cc1ncc(CSSCc2cnc(C)c(O)c2CO)c(CO)c1O	-0.0455% [at 46 µM]	–
CC12CCC(CC1=O)C2(C)C (stereo not given)	-0.0175%	–
c1ccc(CCCc2ccccn2)cc1	0.188%	–
NCCN1CCNC1=O	-0.0944%	–
CC1(C)SC(C)(C)SC(C)(C)S1	-0.0926%	–
Cc1cc(C)cc(OCC2CNC(=O)O2)c1 (stereo not given)	-0.14% [at 46 µM]	–
CCC(=O)c1cccc(Cl)c1	0.0116% [at 95.7 µM]	–
CCCCCC[C@@H](CCC)C(=O)O	-0.237% [at 46 µM]	–
CCCCCCOC(=O)c1ccccc1O	0.437%	–
CCCC(=O)O[C@]1(C(=O)CCl)[C@@H](C)C[C@H]2[C@@H]3CCC4=CC(=O)C=C[C@]4(C)[C@@]3(F)C(=O)C[C@@]21C	0.18% [at 46 µM]	–
N#CCc1ccccc1[N+](=O)[O-]	-0.107%	–
CN(C)C(=O)C(CCN1CCC(O)(c2ccc(Cl)cc2)CC1)(c1ccccc1)c1ccccc1	0.326% [at 46 µM]	–
CCCC=O	0.25%	–
O=C1OC(=O)c2cc([N+](=O)[O-])ccc21	-0.0116%	–
CNc1ncnc2nc[nH]c12	-0.0099% [at 95.7 µM]	–
CCN1CCN(c2cc3c(cc2F)c(=O)c(C(=O)O)cn3C2CC2)CC1	0.731% [at 46 µM]	–
COC(=O)C1=C(C)NC(C)=C(C(=O)OCC(C)=O)C1c1ccccc1[N+](=O)[O-] (stereo not given)	-0.615% [at 46 µM]	–

— PubChem BioAssay (Tox21)
